# Out of some 310,000 compounds screened, about 14,000 (4.5%) showed an effect of 50% or more. Effects have a minus sign here. The full list was thinned out, with strong results kept by preference.
# Molecular target: human ether-à-go-go-related gene (hERG) potassium channel (human, UniProt Q12809)
# Test: primary screen, population patch clamp on CHO cells stably expressing hERG; higher = less effect of the substance
# 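Further: peak tail current of the secondary pulse compared with the same well before compound.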
# Chain of human ether-à-go-go-related gene (hERG) potassium channel (Q12809 whole entry, looked up): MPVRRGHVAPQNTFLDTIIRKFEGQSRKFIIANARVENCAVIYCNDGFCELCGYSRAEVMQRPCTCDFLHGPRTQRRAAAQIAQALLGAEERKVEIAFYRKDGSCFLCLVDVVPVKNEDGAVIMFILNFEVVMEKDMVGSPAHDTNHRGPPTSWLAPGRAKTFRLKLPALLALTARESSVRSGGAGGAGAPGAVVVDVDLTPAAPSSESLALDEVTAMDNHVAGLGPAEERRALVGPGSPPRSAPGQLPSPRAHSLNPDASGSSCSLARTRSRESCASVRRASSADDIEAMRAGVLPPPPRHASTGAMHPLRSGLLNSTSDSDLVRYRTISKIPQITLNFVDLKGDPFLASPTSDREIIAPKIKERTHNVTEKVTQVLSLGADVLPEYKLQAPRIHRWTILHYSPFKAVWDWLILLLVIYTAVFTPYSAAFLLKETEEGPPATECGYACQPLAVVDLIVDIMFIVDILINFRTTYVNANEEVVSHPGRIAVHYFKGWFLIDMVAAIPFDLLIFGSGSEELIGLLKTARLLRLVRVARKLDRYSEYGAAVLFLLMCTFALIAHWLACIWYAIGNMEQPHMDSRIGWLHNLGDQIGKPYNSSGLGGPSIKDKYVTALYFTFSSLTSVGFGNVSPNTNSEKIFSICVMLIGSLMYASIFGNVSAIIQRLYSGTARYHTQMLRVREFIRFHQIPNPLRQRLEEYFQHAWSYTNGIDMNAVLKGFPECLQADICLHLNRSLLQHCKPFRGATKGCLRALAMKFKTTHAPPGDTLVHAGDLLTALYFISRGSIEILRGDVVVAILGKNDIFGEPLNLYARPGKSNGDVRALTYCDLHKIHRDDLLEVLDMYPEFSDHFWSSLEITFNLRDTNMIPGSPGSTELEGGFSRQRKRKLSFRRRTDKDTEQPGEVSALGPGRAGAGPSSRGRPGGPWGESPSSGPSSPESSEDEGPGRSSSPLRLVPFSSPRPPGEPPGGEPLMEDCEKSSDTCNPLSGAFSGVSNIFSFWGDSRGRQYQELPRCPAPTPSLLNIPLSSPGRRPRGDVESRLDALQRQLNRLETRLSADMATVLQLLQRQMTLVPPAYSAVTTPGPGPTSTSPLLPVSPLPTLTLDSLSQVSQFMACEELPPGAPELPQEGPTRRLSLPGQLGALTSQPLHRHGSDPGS
row,Structure (SMILES),"hERG current change (%, negative = inhibition) at 10uM"
1,CCN(CC)CCNS(=O)(=O)c1ccc(Cl)cc1.Cl,-12.9%
2,COc1ccc2c(c1)c(C(O)CN1CCC(Cc3ccccc3)CC1)c(C)n2C (centres unmarked),-71%
3,CC(C)c1ccc(NC(=O)C2C3C=CC4(O3)C2C(=O)N(CCCN2CCOCC2)C4C(=O)NC2CCCCC2)cc1 (centres unmarked),19.9%
4,O=C(Cc1cccs1)Nc1cccc(C(=O)Nc2ccco2)c1,-37.9%
5,CCOc1cc(CNC2CCCC2)c(Cl)cc1OCC(=O)Nc1ccccc1,-67.8%
6,CCOC(=O)C1CCCN(S(=O)(=O)c2ccc3c(c2)CC(C)N3C(=O)C2CC2)C1 (centres unmarked),9.65%
7,CCc1ccc(Nc2n[n+](-c3ccccc3)c(-c3cccc(Cl)c3Cl)s2)cc1.[Cl-],-1.43%
8,COc1ccc(/C=N/OCC(=O)NC(c2ccccc2)c2ccccc2)c(OC)c1,-35.1%
9,COc1ccc(-c2nnnn2C(C)C)cc1S(=O)(=O)Nc1ccccc1,-13.9%
10,Cc1ccc(C(=O)N2CCC(Cc3ccccc3)CC2)cc1[N+](=O)[O-],-63.8%
11,Cl.Clc1ccccc1CNC1CN2CCC1CC2 (centres unmarked),-3.27%
12,O=C(C1CCN(Cc2ccc(OCc3ccccc3)cc2)CC1)N1CCCC1,-47.1%
13,CSCCC(NS(=O)(=O)c1ccc(C)cc1)C(=O)Nc1ccc(C)cn1 (centres unmarked),2.68%
14,CC(=O)N1CCc2cc(Br)cc(S(=O)(=O)NCCCN3CCC(C)CC3)c21,-16.8%
15,O=[N+]([O-])c1ccc(N2CCN(CCO)CC2)c2ncccc12,-45.4%
16,Cc1c(C(=O)NN2CCOCC2)oc2ccccc12,16.5%
17,CCCC(C)c1nc(C(N)=O)c2[nH]c(=O)n(-c3ccc(OC)c(OC)c3)c2n1 (centres unmarked),12.6%
18,CCOc1ccc(CCNC(=O)c2cccnc2N2CCCC2)cc1OCC,13.2%
19,Cc1cccc(N2CC(C(=O)OCc3ccc([N+](=O)[O-])cc3)CC2=O)c1 (centres unmarked),-64%
20,CCOC(=O)N1CCC(NC(=O)C2CCCN(c3nc4ccccc4o3)C2)CC1 (centres unmarked),-28.4%
21,O=C(NC1CCCCC1)N1CCN(c2ccc([N+](=O)[O-])cc2)CC1,-92.4%
22,Cc1ccc(C)c(C(=O)Nc2nc3ccccc3[nH]2)c1,25.9%
23,CC(=NCCc1c[nH]c2ccccc12)c1c(O)n(Cc2ccccc2)c(=O)[nH]c1=O,0.859%

row,Structure (SMILES),"hERG current change (%, negative = inhibition) at 10uM"
1,Cn1c(=O)c2c([nH]c(=S)n2CCCc2ccccc2)n(C)c1=O,15.5%
2,CN(C)S(=O)(=O)c1ccc(NC(=O)CN2C(=O)NC3(CCCC3)C2=O)cc1,8.41%
3,O=C(O)c1cc(=O)n(Cc2ccccc2)c(=O)[nH]1,15%
4,Br.Cc1ccc(C2=CSC3=NCCN23)cc1,-4.96%
5,Cc1ccc(OCc2nc(-c3ccccn3)no2)c(Br)c1,-22.5%
6,COc1ccc(OCC(=O)N2CCN(C3CCC(c4ccccc4)CC3)CC2)cc1 (centres unmarked),-54.4%
7,O=C(CSc1nc(C2CCCCC2)nc2ccccc12)N1CCCC1,-12.6%
8,Cc1cc(C(C)(C)C)oc1C(=O)O,27.6%
9,COCc1c(C(=O)N2CCN(CCOc3ccccc3)CC2)oc2ccccc12,-63.5%
10,CCCCCN(C(=O)COC(=O)CSc1ccc([N+](=O)[O-])cc1)c1c(N)n(CCCC)c(=O)[nH]c1=O,-40.5%
11,C[C@@H]1CN=C2N(CCNC(=O)CCC3CCCCC3)[C@H](Cc3ccc(O)cc3)CN21,-0.311%
12,CCCCNC(=O)CN1C(=O)COc2ccc(S(=O)(=O)N3CCCCCC3)cc21,-1.25%
13,COc1cccc(OCC(O)CN2CCN(c3ccc(F)cc3)CC2)c1.Cl (centres unmarked),-58.6%
14,Cc1ccc(-n2c(/C=C/c3ccc4c(c3)OCO4)nc3ccccc3c2=O)cc1,-50.4%
15,CCC(C)(C)n1nnnc1C(c1ccc(OC)cc1)N1CCN(C(=O)c2ccco2)CC1 (centres unmarked),-41.6%
16,Cn1c(=NC(=O)c2ccco2)sc2ccccc21,11.6%
17,CC(C(=O)NCCc1ccccc1)N1c2cccc3cccc(c23)S1(=O)=O (centres unmarked),-21.2%
18,CN1C(C(=O)NCc2cccc(Br)c2)CC2Cn3c(nc4cc(Cl)c(Cl)cc43)C21 (centres unmarked),-75.8%
19,COc1cc(CN2CCCC(C(=O)N3CCc4ccccc4C3)C2)cc(OC)c1OC (centres unmarked),-62%
20,Cc1ccc(CN2C(=O)C(CC(C)C)Nc3ncnc(N4CCN(c5ccccn5)CC4)c32)cc1.O=C(O)C(F)(F)F (centres unmarked),-43.3%
21,COc1cccc(CN(C)C(=O)CNC(=O)c2ccc3c(c2)OCO3)c1OC,15.3%
22,O=C1C(Cl)=C(Nc2cccc(O)c2)C(=O)N1Cc1ccccc1,-62.4%
23,COc1ccc(/C=N/NC(=O)c2nnn(-c3nonc3N)c2-c2cccs2)c(OC)c1,13.1%

row,Structure (SMILES),"hERG current change (%, negative = inhibition) at 10uM"
1,COCCNC(=O)c1cc2sc3ccccc3c2s1,-8.28%
2,O=C(/C=C/c1cccc([N+](=O)[O-])c1)NCCSCc1ccco1,-29.5%
3,COc1ccc(CC(=O)N2CCN(c3ccccc3)CC2)cc1OC,18.4%
4,O=C(Cn1nc(-c2ccccc2)ccc1=O)NCCN1CCN(c2cccc(Cl)c2)CC1,-24.4%
5,Cc1cc(OCCOCCNC(C)C)cc(C)c1Cl.O=C(O)C(=O)O,-47.3%
6,O=C(CSc1nc2ccc(NC(=O)C3CCCCC3)cc2s1)NCC1CCCO1 (centres unmarked),2.42%
7,O=C1OC(Nc2ccccn2)c2ccccc21 (centres unmarked),-5.61%
8,CC1CCC(N2CCN(C(=O)COc3ccccc3)CC2)CC1.O=C(O)C(=O)O (centres unmarked),-31.4%
9,Cc1oc(-c2cccc(Cl)c2)nc1CN1CCCC(C(=O)NC(C)c2ccc3c(c2)OCCO3)C1 (centres unmarked),-57.5%
10,Cc1cc(C)c2nc(N3CCC(C(=O)N4CCCC4)CC3)sc2c1,-67.7%
11,COc1ccc(/C=C/C(=O)OCC(=O)Nc2cc(C(N)=O)cc(C(N)=O)c2)cc1,18.2%
12,CCOc1nc(Nc2ccc(OC)cc2)nc(N2CCOCC2)n1,-4.52%
13,CC(=O)Nc1ccc2c(c1)nc(CCN1CCC(C)CC1)n2C,8.83%
14,CC(C)c1ccc(N=C2N=C(N)c3ccccc32)cc1,-59.2%
15,N#Cc1ccccc1OCC(=O)OCC(=O)N1CCN(C(=O)c2ccco2)CC1,3.22%
16,O=C(Nc1cccc(-c2nnc(-c3ccccc3)o2)c1)C1CC1,-19.3%
17,COc1cc2c(cc1OC)CN(C(=O)c1ccc(OC)c([N+](=O)[O-])c1)CC2,4.43%
18,O=C(c1nc2ccccn2c1CN1CCCC(OCc2ccccc2)C1)N1CCCC1 (centres unmarked),-44.8%
19,CCCCCCC1CC(CCC(=O)Nc2ccc([N+](=O)[O-])cc2)C(=O)O1 (centres unmarked),3.95%
20,CCOCc1c(C(=O)N2CCN(Cc3ccc(Br)s3)CC2)oc2ccccc12,-30.9%
21,COc1cccc2nc3cc(C)c(C)cc3nc12,-7.73%
22,CCn1c(=O)c2c3c(sc2n2cnnc12)CCC3,20%
23,CN(CC(O)CN)CC(O)CN1CCCCC1.Cl (centres unmarked),4.64%

row,Structure (SMILES),"hERG current change (%, negative = inhibition) at 10uM"
1,COc1ccc(-c2c(-c3cc(OC)cc(OC)c3)n(C)c3ccc(-c4cccc5[nH]ccc45)cc23)cc1,16.7%
2,COc1cc(/C=N/NC(=O)CN2CCCCC2)ccc1OCc1ccc(Br)cc1,-59%
3,Cc1ccc2nc(-c3ccncc3)c(NC3CCCCC3)n2c1,9.35%
4,O=S(=O)(c1ccc2c(c1)OCCO2)N1CCC(c2nc3ccc(Cl)cc3[nH]2)CC1,-56.6%
5,CCOC(=O)c1nn(-c2ccc(F)cc2)c(=O)cc1OCC(=O)N1CCN(c2ccccc2)CC1,-15.6%
6,CCCC1=C(C(=O)OCC)C(c2ccc(F)cc2)n2ncnc2N1 (centres unmarked),-21.3%
7,Cc1ccc2c(CN3CCOCC3)cc(=O)oc2c1,-27.6%
8,COc1ccc2c(c1)CC/C(=C/c1cc(OC)c(OC)c(OC)c1)C2=O,-1.54%
9,O=C(Nc1c2c(nn1-c1cccc(Cl)c1)CS(=O)(=O)C2)c1ccco1,-37.9%
10,COc1cc(S(=O)(=O)N(Cc2cccnc2)Cc2cccc(OC)c2OC)ccc1-n1cnnn1,-46.5%
11,O=C(c1ccncc1)N1CCCC(N2CCN(c3ccc(F)cc3)CC2)C1 (centres unmarked),-44.6%
12,CN1CCN(NS(=O)(=O)c2ccc(Cl)cc2)CC1,19.4%
13,CCOC(=O)C1CN(S(=O)(=O)c2ccccc2)c2cc(S(=O)(=O)CC)ccc2O1 (centres unmarked),-23.3%
14,Cc1ccc(C(O)CN2C3=NCCCN3c3ccccc32)cc1.Cl (centres unmarked),-67.4%
15,O=C(C[n+]1ccn(CCCNP2(=O)C=C(c3ccccc3)OC(c3ccccc3)=C2)c1)c1ccccc1.[Br-],-22.8%
16,CCOC(=O)C1(CC2CCCCO2)CCN(C(=O)Nc2ccc(SC)cc2)CC1 (centres unmarked),2.65%
17,Cc1ccc([N+](=O)[O-])c(OCCN2CCCCCC2)c1.O=C(O)C(=O)O,-34%
18,O=C(O)COc1ccccc1/C=C1\SC(=S)N(c2cccnc2)C1=O,-10.1%
19,COc1ccccc1Oc1ccccc1[N+](=O)[O-],5.95%
20,CCN(C(=O)CSc1nc2ccccc2c(=O)n1-c1cccc(C)c1)C1CCS(=O)(=O)C1 (centres unmarked),-14.9%
